Results from PubChem BioAssay (Tox21).
“And” between values parts separate entries of the source, which are not always exact repeats. Equal values may be shown once. A number with no mark means an inactive call. A call without a number means that no potency is given here. The source made the active and inactive calls. Unless noted, the call rests on the fitted dose curve; in most records, active means well fitted curve in the direction sought with a large enough effect in the repeat runs; inconclusive means weak or mixed curves; inactive means no such curve, though single readings can be large; an effect the other way counts as inactive or inconclusive.

What was measured:
[1] = qHTS assay to identify small molecule antagonists of the glucocorticoid receptor (GR) signaling pathway - cell viability counter screen (AID 720693); further: nearly all actives have a fitted effect of over 55% in size; further: potency means the concentration at half of the fitted maximal effect
[2] = qHTS assay for identifying genotoxic compounds that show differential cytotoxicity against isogenic chicken DT40 cell lines with known DNA damage response pathways - wild type cell line (AID 743012); further: nearly all actives have a fitted effect of over 60% in size; further: potency means the concentration at half of the fitted maximal effect
Summary of the method: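 300 wt DT40 cells/well; cpd (DMSO) pintool-transferred after ~0.5 h at 37 C/5% CO2; 40 h incubation; CellTiter-Glo added, 30 min RT; luminescence read.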

[3] = qHTS assay for identifying genotoxic compounds that show differential cytotoxicity against isogenic chicken DT40 cell lines with known DNA damage response pathways - Rad54/Ku70 mutant cell line (AID 743015); further: nearly all actives have a fitted effect of over 60% in size; further: potency means the concentration at half of the fitted maximal effect
[4] = qHTS assay to identify small molecule antagonists of the androgen receptor (AR) signaling pathway - cell viability counter screen (AID 743033; further: nearly all actives have a fitted effect of over 45% in size; further: potency means the concentration at half of the fitted maximal effect)
[5] = target: Androgen receptor (Homo sapiens) (UniProt P10275); test: qHTS assay to identify small molecule agonists of the androgen receptor (AR) signaling pathway (AID 743036; active means well fitted activation curve with a large enough effect in the signal ratio in the repeat runs, with a control signal flat, not every such curve was filed as active; inconclusive means weak or mixed curves, or effect the other way; inactive means no such curve, though single readings can be large or run the other way; the % refers to the signal ratio; further: potency means the concentration at half of the fitted maximal effect)
Summary of the method: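 AR-UAS-bla HEK293 cells, plated 4 h before dosing, were treated with compound for 16 h at 37C. beta-Lactamase reporter read after 2 h with LiveBLAzer B/G FRET substrate at room temperature.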

[6] = qHTS assay to identify small molecule antagonists of the androgen receptor (AR) signaling pathway using the MDA cell line - cell viability counter screen (AID 743041; further: nearly all actives have a fitted effect of over 45% in size; further: potency means the concentration at half of the fitted maximal effect)
Summary of the method: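 qHTS viability read-out; MDA-kb2 AR-luc; R1881-stimulated; 16 h exposure at 37C, 0% CO2; CellTiter-Fluor, 30 min; fluorescence intensity.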

[7] = target: Androgen receptor (Homo sapiens) (UniProt P10275); test: qHTS assay to identify small molecule antagonists of the androgen receptor (AR) signaling pathway using the MDA cell line (AID 743042; further: nearly all actives have a fitted effect of over 55% in size)
Summary of the method: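 MDA-kb2 cells (human breast carcinoma, stably carrying an MMTV-luciferase reporter responsive to AR and GR) were plated at 3,000 cells/well and preincubated 5 hr at 37C, then given compound plus R1881 agonist for 16 h. ONE-Glo luminescence was read.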

[8] = qHTS assay to identify small molecule antagonists of the thyroid receptor (TR) signaling pathway - cell viability counter screen (AID 743064); further: nearly all actives have a fitted effect of over 50% in size; further: potency means the concentration at half of the fitted maximal effect
Summary of the method: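 GH3.TRE-Luc rat pituitary cells dosed after 4 hr plating, co-stimulated with T3 at 1 nM final, incubated 23.5 h at 37 C. Viability measured in the same wells by CellTiter-Fluor fluorescence after 30 min further at 37 C.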

[9] = qHTS assay to identify small molecule antagonists of the estrogen receptor alpha (ER-alpha) signaling pathway - cell viability counter screen (AID 743074; calls by dose curve; further: nearly all actives have a fitted effect of over 45% in size; further: potency means the concentration at half of the fitted maximal effect)
[10] = target: Estrogen receptor (Homo sapiens) (UniProt P03372); test: qHTS assay to identify small molecule agonists of the estrogen receptor alpha (ER-alpha) signaling pathway using the BG1 cell line (AID 743079); details: BG1Luc4E2 cells, ERE-luciferase agonist, 22 h; further: nearly all actives have a fitted effect of over 20% in size; further: potency means the concentration at half of the fitted maximal effect
[11] = qHTS assay to identify small molecule antagonists of the estrogen receptor alpha (ER-alpha) signaling pathway using the BG1 cell line - cell viability counter screen (AID 743081);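 further: compound given together with 17beta-estradiol as the ER stimulus; nearly all actives have a fitted effect of over 45% in size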; further: potency means the concentration at half of the fitted maximal effect
[12] = target: Aromatase (Homo sapiens) (UniProt P11511); test: qHTS assay to identify aromatase inhibitors (AID 743083); further: nearly all actives have a fitted effect of over 55% in size; further: potency means the concentration at half of the fitted maximal effect
[13] = qHTS assay for identifying genotoxic compounds that show differential cytotoxicity against isogenic chicken DT40 cell lines with known DNA damage response pathways - Rev3 mutant cell line (AID 743014); further: nearly all actives have a fitted effect of over 55% in size; further: potency means the concentration at half of the fitted maximal effect
[14] = target: Androgen receptor (Homo sapiens) (UniProt P10275); test: qHTS assay to identify small molecule agonists of the androgen receptor (AR) signaling pathway using the MDA cell line (AID 743040; further: nearly all actives have a fitted effect of over 20% in size)
Summary of the method: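 Agonist activity is measured as luciferase luminescence in human MDA-kb2 cells whose MMTV reporter responds to both AR and GR. Compounds in DMSO incubate 16 h at 37C, 0% CO2, and ONE-Glo is read after 30 min.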

[15] = qHTS assay to identify small molecule antagonists of the thyroid receptor (TR) signaling pathway (AID 743065); further: nearly all actives have a fitted effect of over 55% in size; further: potency means the concentration at half of the fitted maximal effect
Summary of the method: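 GH3.TRE-Luc rat pituitary cells carrying two TR response elements driving luciferase were plated for 4 h, given compound plus 1 nM T3 (final), and incubated 23.5 h at 37 C. ONE-Glo luminescence measured reporter inhibition; CellTiter-Fluor fluorescence tracked cytotoxicity.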

[16] = target: Estrogen receptor (Homo sapiens) (UniProt P03372); test: qHTS assay to identify small molecule antagonists of the estrogen receptor alpha (ER-alpha) signaling pathway (AID 743069; active means well fitted curve in the direction sought with a large enough effect in the signal ratio in the repeat runs, not every such curve was filed as active; inconclusive means weak or mixed curves, or effect the other way; inactive means no such curve, though single readings can be large or run the other way; the % refers to the signal ratio; further: potency means the concentration at half of the fitted maximal effect)
Summary of the method: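 Screening used a UAS-driven beta-lactamase reporter integrated into HEK293 cells expressing ER-alpha, stimulated with 17beta-estradiol alongside test compounds over 18 hr at 37C; signal came from LiveBLAzer B/G FRET fluorescence.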

[17] = target: Estrogen receptor (Homo sapiens) (UniProt P03372); test: qHTS assay to identify small molecule agonists of the estrogen receptor alpha (ER-alpha) signaling pathway (AID 743075; calls by dose curve); details: HEK293 ER-alpha-UAS-bla, beta-lactamase FRET ratio, 18 h; activation: at 70.1 µM (top of the series)
[18] = test system: thyroid hormone receptor (rat, GH3 cells); test: qHTS assay to identify small molecule agonists of the thyroid receptor (TR) signaling pathway (AID 743066; calls by dose curve)
[19] = qHTS assay to identify small molecule antagonists of the estrogen receptor alpha (ER-alpha) signaling pathway using the BG1 cell line (AID 743080; calls by dose curve;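 further: BG1 cells stimulated with 17beta-estradiol alongside compound; nearly all actives have a fitted effect of over 25% in size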)
Summary of the method: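 Luminescence from a 4×ERE-luciferase reporter in BG1-Luc-4E2 cells served as read-out. Cells, pre-cultured 5 days in stripped-serum phenol-red-free medium, were exposed to compound with 17beta-estradiol co-stimulation for 21.5 h at 37 C.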

Aromatase (Homo sapiens), sequence (P11511 whole entry, looked up): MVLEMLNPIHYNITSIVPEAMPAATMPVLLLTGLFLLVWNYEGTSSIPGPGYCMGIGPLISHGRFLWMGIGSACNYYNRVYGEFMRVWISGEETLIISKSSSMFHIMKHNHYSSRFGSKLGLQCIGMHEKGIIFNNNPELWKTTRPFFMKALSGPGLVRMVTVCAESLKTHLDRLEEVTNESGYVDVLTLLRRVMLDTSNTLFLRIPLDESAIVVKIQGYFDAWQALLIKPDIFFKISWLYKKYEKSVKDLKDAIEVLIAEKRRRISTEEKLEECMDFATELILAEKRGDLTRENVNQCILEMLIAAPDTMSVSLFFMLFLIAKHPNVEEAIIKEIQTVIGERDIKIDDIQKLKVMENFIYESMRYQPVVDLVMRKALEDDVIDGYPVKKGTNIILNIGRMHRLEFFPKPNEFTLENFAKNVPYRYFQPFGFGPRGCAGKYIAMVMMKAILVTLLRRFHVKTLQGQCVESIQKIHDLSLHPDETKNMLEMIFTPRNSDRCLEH
Androgen receptor (Homo sapiens), sequence (P10275 whole entry, looked up): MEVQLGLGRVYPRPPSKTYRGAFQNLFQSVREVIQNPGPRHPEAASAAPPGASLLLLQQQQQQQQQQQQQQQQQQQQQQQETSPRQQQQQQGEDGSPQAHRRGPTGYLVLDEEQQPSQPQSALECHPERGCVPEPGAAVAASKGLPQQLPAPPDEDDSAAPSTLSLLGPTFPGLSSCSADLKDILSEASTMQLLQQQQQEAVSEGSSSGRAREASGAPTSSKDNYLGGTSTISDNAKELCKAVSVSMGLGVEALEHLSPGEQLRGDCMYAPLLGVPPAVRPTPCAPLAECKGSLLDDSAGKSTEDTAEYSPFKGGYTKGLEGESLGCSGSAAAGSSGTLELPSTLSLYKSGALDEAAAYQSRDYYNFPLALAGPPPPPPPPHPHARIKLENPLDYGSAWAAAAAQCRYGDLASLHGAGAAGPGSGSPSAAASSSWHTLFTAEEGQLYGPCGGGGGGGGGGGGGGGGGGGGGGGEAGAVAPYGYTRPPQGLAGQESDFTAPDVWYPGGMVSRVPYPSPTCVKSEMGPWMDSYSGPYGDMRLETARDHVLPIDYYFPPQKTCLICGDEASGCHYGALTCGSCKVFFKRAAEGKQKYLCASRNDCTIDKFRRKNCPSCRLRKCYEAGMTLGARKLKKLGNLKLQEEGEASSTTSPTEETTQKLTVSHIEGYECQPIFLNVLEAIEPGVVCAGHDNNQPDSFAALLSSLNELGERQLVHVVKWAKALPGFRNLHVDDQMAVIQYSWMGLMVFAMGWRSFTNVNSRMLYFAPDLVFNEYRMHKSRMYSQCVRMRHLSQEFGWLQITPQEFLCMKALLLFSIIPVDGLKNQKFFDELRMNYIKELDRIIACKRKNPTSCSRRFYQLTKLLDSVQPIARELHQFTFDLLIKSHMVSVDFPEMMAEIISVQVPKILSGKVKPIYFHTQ
Estrogen receptor (Homo sapiens), sequence (P03372 whole entry, looked up): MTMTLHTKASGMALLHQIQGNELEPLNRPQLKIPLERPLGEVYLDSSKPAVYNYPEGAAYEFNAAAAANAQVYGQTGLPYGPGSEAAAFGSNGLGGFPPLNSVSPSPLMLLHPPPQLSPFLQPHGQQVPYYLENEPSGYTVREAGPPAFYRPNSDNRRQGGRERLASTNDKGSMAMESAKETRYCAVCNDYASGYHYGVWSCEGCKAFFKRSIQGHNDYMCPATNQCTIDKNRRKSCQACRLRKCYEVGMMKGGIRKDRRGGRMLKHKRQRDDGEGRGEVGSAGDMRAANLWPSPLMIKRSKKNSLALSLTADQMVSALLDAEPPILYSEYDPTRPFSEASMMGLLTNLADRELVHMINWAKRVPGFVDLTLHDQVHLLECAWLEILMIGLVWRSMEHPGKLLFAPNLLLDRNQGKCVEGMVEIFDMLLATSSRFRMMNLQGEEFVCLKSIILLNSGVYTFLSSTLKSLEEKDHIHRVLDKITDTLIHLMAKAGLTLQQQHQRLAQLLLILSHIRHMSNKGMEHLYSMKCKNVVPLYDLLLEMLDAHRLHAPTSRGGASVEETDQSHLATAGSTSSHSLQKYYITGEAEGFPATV

For O=C1CCCc2c1cc1ccc3cccc4ccc2c1c34, the Potency [1] was “inactive”, the Potency [2] was “inactive” and the Potency [3] was “inactive”. For the same molecule, the Potency [4] was “inactive”, the Potency [5] was 14 µM (active) and the Potency [6] was “inactive”. For the same molecule, the Potency [7] was “inactive”, the Potency [8] was “inactive” and the Potency [9] was “inactive”. The Potency [10] was 3.9 µM (active), the Potency [11] was “inactive” and the Potency [12] was “inactive”.
In the case of O=C(NOCC1CC1)c1ccc(F)c(F)c1Nc1ccc(I)cc1Cl, the Potency [1] is reported as 23.9 µM (active), the Potency [2] is reported as 29.8 µM (active) and the Potency [13] is reported as 29.8 µM (active). For the same molecule, the Potency [14] was “inactive”, the Potency [6] was “inactive” and the Potency [8] was 15 µM (active). The Potency [15] was 13.3 µM (active), the Potency [16] was 3.79 µM [inconclusive] (active) and the Potency [17] was “inactive”. The Potency [11] was “inactive” and the Potency [12] was “inactive”.
For CCCN(CCC)c1c([N+](=O)[O-])cc(C(F)(F)F)c(N)c1[N+](=O)[O-], the Potency [1] was 48.9 µM (active), the Potency [2] was 12.2 µM (active) and the Potency [3] was 12.2 µM (active). For the same molecule, the Potency [6] was 60.9 µM (active), the Potency [8] was 13.6 µM (active) and the Potency [15] was 13.6 µM (active). For the same molecule, the Potency [12] was 15.3 µM (active).
In the case of CC(C)C(C)(C)C(C)(C)C(C)(C)S, the Potency [1] is reported as “inactive”, the Potency [2] is reported as “inactive” and the Potency [7] is reported as “inactive”. For the same molecule, the Potency [18] was “inactive”, the Potency [16] was “inactive” and the Potency [17] was “inactive”. The activation ([10]; at 70.3 µM (top of the series)) was 4.61%, the Potency [19] was “inactive” and the Potency [11] was “inactive”.
For CCCCN(CCCC)C(=O)N(CCCC)CCCC, the Potency [1] was “inactive”, the Potency [13] was “inactive” and the Potency [3] was “inactive”. For the same molecule, the Potency [4] was “inactive”, the Potency [6] was “inactive” and the Potency [18] was “inactive”. The Potency [9] was “inactive” and the Potency [11] was “inactive”.
In the case of CCc1oc2ccccc2c1C(=O)c1cc(Br)c(O)c(Br)c1, the Potency [1] is reported as 13.4 µM (active), the Potency [4] is reported as “inactive” and the Potency [14] is reported as “inactive”. For the same molecule, the Potency [6] was “inactive”, the Potency [7] was “inactive” and the Potency [15] was 26.6 µM (active). For the same molecule, the Potency [18] was “inactive”, the Potency [16] was 10.7 µM [inconclusive] (active) and the Potency [9] was “inactive”. The Potency [17] was “inactive”, the activation ([10]; at 70.3 µM (top of the series)) was -23.9% and the Potency [19] was “inactive”. The Potency [11] was “inactive” and the Potency [12] was “inactive”.
With CCC(C)(C)C1CCCCC1OC(C)=O (stereo unspecified) the Potency [1] was “inactive”, the Potency [2] was “inactive” and the Potency [3] was “inactive”. For the same molecule, the Potency [6] was “inactive”, the Potency [8] was “inactive” and the Potency [15] was “inactive”. For the same molecule, the Potency [18] was “inactive”, the Potency [16] was “inactive” and the Potency [9] was “inactive”. For the same molecule, the Potency [17] was “inactive”, the activation ([10]; at 70.3 µM (top of the series)) was 7.91% and the Potency [19] was “inactive”. The Potency [11] was “inactive” and the Potency [12] was “inactive”.
For C[n+]1ccn(Cc2ccccc2)c1, the Potency [1] was “inactive”, the Potency [2] was “inactive” and the Potency [4] was “inactive”. The Potency [6] was “inactive”, the Potency [8] was “inactive” and the Potency [15] was “inactive”. The Potency [18] was “inactive”, the Potency [16] was “inactive” and the Potency [17] was “inactive”. The Potency [11] was “inactive” and the Potency [12] was “inactive”.
For CCC(Cl)C(Cl)C(Cl)CC(Cl)C(Cl)C(C)Cl (stereo unspecified), the Potency [1] was “inactive”, the Potency [13] was 54.5 µM (active) and the Potency [3] was 54.5 µM (active). The Potency [4] was “inactive”, the Potency [6] was “inactive” and the Potency [18] was “inactive”. The Potency [9] was “inactive”, the Potency [11] was “inactive” and the Potency [12] was “inactive”.
For CCC1OCC(COc2ccc(Oc3ccccc3)cc2)O1 (stereo unspecified), the Potency [1] was “inactive”, the Potency [13] was “inactive” and the Potency [4] was “inactive”. The Potency [8] was “inactive”, the Potency [9] was “inactive” and the Potency [11] was “inactive”. For the same molecule, the Potency [12] was “inactive”.
In the case of CCCCN1C(=O)[C@@H]([C@H](O)C2CCCCC2)NC(=O)C12CCN(Cc1ccc(Oc3ccc(C(=O)O)cc3)cc1)CC2, the Potency [1] is reported as “inactive”, the Potency [2] is reported as 61.1 µM (active) and the Potency [3] is reported as 15.4 µM (active). For the same molecule, the Potency [6] was “inactive”, the Potency [15] was 61.1 µM (active) and the Potency [16] was “inactive”. The Potency [9] was “inactive”, the Potency [17] was “inactive” and the Potency [11] was “inactive”. The Potency [12] was “inactive”.
With O=c1cccccc1O the Potency [1] was “inactive”, the Potency [13] was 27.8 µM (active) and the Potency [3] was 55.5 µM (active). For the same molecule, the Potency [4] was 44.5 µM (active), the Potency [6] was “inactive” and the Potency [8] was 19.7 µM (active). For the same molecule, the Potency [15] was 17.6 µM (active), the Potency [18] was “inactive” and the Potency [16] was “inactive”. For the same molecule, the Potency [9] was “inactive”, the Potency [17] was “inactive” and the activation ([10]; at 95 µM (top of the series)) was -8.54%. For the same molecule, the Potency [11] was “inactive”.
In the case of O=Cc1cc(O)ccc1Br, the Potency [1] is reported as “inactive”, the Potency [4] is reported as “inactive” and the Potency [6] is reported as “inactive”. For the same molecule, the Potency [18] was “inactive”, the Potency [16] was “inactive” and the Potency [9] was “inactive”. For the same molecule, the Potency [17] was “inactive”, the Potency [10] was 31.1 µM (active) and the Potency [11] was “inactive”. The Potency [12] was “inactive”.
For C/C=C(\C)C(=O)OCc1ccccc1, the Potency [1] was “inactive”, the Potency [4] was “inactive” and the Potency [8] was “inactive”. For the same molecule, the Potency [15] was “inactive”, the Potency [18] was “inactive” and the Potency [9] was “inactive”. For the same molecule, the Potency [11] was “inactive” and the Potency [12] was “inactive”.
For O=C1c2ccccc2Cc2ccccc21, the Potency [1] was “inactive”, the Potency [2] was “inactive” and the Potency [13] was “inactive”. For the same molecule, the Potency [4] was “inactive”, the Potency [8] was 5.49 µM (active) and the Potency [15] was “inactive”. For the same molecule, the Potency [18] was “inactive”, the Potency [9] was “inactive” and the Potency [10] was 7.75 µM (active). For the same molecule, the Potency [12] was “inactive”.
For Nc1c2ccccc2nc2ccccc12, the Potency [1] was 16.9 µM (active) and 15.3 µM (active), the Potency [2] was 2.11 µM (active) and 4.27 µM (active) and the Potency [13] was 2.66 µM (active) and 2.14 µM (active). The Potency [3] was 944 nM (active) and 677 nM (active), the Potency [18] was “inactive” and the Potency [9] was “inactive”. For the same molecule, the Potency [10] was 11.9 µM (active) and 677 nM (active) and the Potency [12] was 18.8 µM (active) and 6.03 µM (active).
With NC(=O)N1C(=O)C(C(=O)c2cc(Cl)cs2)c2cc(F)c(Cl)cc21 (stereo unspecified) the Potency [1] was 38.9 µM (active), the Potency [3] was 61.1 µM (active) and the Potency [14] was “inactive”. The Potency [7] was “inactive”, the Potency [8] was 61.1 µM (active) and the Potency [15] was 61.1 µM (active). The Potency [9] was 49 µM (active), the Potency [17] was “inactive” and the Potency [19] was “inactive”. The Potency [11] was 8.63 µM (active).
